IMPase Li cell = membrane-permeable IMPase blocker, potentiated with lithium | CHO-M1 cells, IP1 TR-FRET (IP-One), carbachol + lithium | Potency, µM (series often up to 59.4 µM), for inactives: top-dose activity, negative = IMPase inhibition, actives largely listed as inhibitors | 210,000 compounds, 0.35% hits | AID 1457; active = well fitted inhibition curve with a large enough effect; inconclusive = small, poorly fitted or top-dose-only effect; inactive = no such curve, though single readings can be large or run the other way;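 note: IP1 builds up when IMPase is blocked and the TR-FRET signal falls; potency is the fitted concentration of half-maximal effect; plate controls were basal vehicle for no effect and high inhibitor control for full effect; nearly all actives have a fitted effect of over 50% in size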
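IP1 accumulation measured by competitive TR-FRET in lysed CHO-M1 cells after 30 min compound exposure at 37C, with a small lithium addition to potentiate weak responses. Hill-equation AC50 from ratio and donor-channel data.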
PNC inhibitor = perinucleolar compartment assembly inhibition | PC3M PTB-GFP, PNC prevalence imaging, 16 h; active compounds read low | activity change (PNC), negative = inhibition, % at 10 µM | 140,000 compounds, 3.1% hits | AID 2417;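 active = readout at or below -70, meaning at least 70% loss of cells showing the perinucleolar compartment, a nuclear body marking cancer cells; inconclusive = readout between -30 and a set limit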;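 note: plate controls were DMSO wells for no effect and camptothecin positive control wells for full effect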
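Compounds are pinned in duplicate onto adhered PC3M cells stably expressing GFP-tagged PTB and incubated 16 h at 37 C. Cells are then fixed, nuclei stained with Hoechst, and PNC-positive cells counted.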
ALDH1A1 inh = blocks purified human ALDH1A1 activity; 220,000 compounds, 7.3% hits; Purified ALDH1A1, NADH fluorescence, propionaldehyde substrate; P00352; Potency, µM (top dose mostly 75.3 µM), for the others: at the top dose activity, negative = inhibition, usual class: inhibitors;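 note: potency is the fitted concentration of half-maximal effect; plate controls were no enzyme wells and a reference inhibitor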
Target sequence (P00352 whole entry, looked up): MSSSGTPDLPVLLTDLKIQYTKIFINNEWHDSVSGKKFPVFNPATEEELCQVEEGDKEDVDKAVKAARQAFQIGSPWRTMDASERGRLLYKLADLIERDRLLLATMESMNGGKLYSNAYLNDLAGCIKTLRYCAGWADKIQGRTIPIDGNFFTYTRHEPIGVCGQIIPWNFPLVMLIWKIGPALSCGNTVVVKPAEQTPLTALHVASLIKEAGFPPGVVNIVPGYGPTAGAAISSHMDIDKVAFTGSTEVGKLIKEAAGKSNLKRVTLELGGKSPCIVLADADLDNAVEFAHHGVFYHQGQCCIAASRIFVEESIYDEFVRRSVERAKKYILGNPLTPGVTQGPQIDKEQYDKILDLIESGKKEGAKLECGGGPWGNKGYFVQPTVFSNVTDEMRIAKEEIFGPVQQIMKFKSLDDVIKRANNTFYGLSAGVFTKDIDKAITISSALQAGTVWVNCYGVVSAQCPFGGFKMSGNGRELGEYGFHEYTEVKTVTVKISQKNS
IMPase cell inh = cell-permeable inhibitors of inositol monophosphatase (IMPase) | P97697 | 120,000 tested, under 10 active | inhibition (IP1 accumulation), % at 46.1 µM | CHO-M1 cells, IP1 accumulation, HTRF TR-FRET ratio; active = well fitted curve in the direction sought with a large enough effect in the signal ratio, not every such curve was filed as active; inconclusive = small, poorly fitted or top-dose-only effect, or a change in a side signal; inactive = no such curve, though single readings can be large or run the other way; the % refers to the signal ratio;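 note: cells stimulated with carbachol in lithium chloride buffer; plate controls were DMSO basal wells for no effect and reference inhibitor wells for full effect; higher means more IMPase inhibition seen as more IP1 and lower FRET ratio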
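CHO-M1, 2000 cells/well, cultured 16–30 h; cpd up to 46 uM; carbachol (50 uM solution, stimulation buffer w/ 50 mM LiCl, pH 7.4), 30 min 37C; IP-One TR-FRET, 10 min RT; Ex 320/Em 665, 620; Hill-fit AC50.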
HPGD inh = HPGD (human) dehydrogenase inhibition; 150,000 compounds, 4.3% hits; P15428; purified HPGD, NADH fluorescence kinetic, PGE2 substrate; Potency, µM, for inactives: top-dose activity change, negative = inhibition, usual class: inhibitors; note: potency is the fitted concentration of half-maximal effect
Target sequence (P15428 whole entry, looked up): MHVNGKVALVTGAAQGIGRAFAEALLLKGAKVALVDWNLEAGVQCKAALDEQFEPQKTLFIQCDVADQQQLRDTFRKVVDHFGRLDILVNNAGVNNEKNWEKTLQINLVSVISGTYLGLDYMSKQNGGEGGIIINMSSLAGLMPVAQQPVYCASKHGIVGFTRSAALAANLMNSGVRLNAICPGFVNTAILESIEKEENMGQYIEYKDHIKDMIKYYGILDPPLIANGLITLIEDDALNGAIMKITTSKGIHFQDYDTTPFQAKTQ
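NADH formation kinetics: reaction with 30 uM PGE2 and 1 mM NAD+ (final), 20 nM enzyme, Tris-HCl pH 8 with Tween 20, after 15 min compound preincubation at room temperature. Fluorescence change, last versus first of five reads.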
Active calls of the source: *; ! = not active in a repeat; [ ] = remark or other dose. Most compounds without a hit are left out; they make up all but 11% or so of the library. Unless noted, calls come from the whole dose curve; as a rule, active = well fitted inhibition curve with a large enough effect (not every such curve was filed as active); inconclusive = small, poorly fitted or top-dose-only effect, or another doubt; inactive = no such curve, though single readings can be large or run the other way. Unless noted, % is set by controls: 0 for no effect and ±100 for the full control effect.

`CCN1CCN(c2ccc(NC(=O)c3ccc([N+](=O)[O-])o3)cc2Cl)CC1` gave IMPase Li cell 20.3% and ALDH1A1 inh 20µM*.
`CCOC(=O)c1cc(C(=O)c2ccccc2O)cn2c(=O)c3c(C)c(C)sc3nc12` gave IMPase Li cell 3.6% and ALDH1A1 inh 14.1µM*.
Screening NC(=O)CCn1c2ccccc2c2ccccc21 returned IMPase Li cell -6.7% and ALDH1A1 inh -2.7%.
CC(C)Cc1cc(CN2CCC(CO)(Cc3cccc(C(F)(F)F)c3)CC2)[nH]n1 was read as IMPase Li cell 2.0% and ALDH1A1 inh -3.4%.
Screening CN(C)c1ncc2nc(-c3ccc(F)cc3)c(=O)n(C[C@H]3CCCO3)c2n1 returned IMPase Li cell -0.1% and ALDH1A1 inh inconclusive.
For Cc1ccc(S(=O)(=O)NCC2CCC(C(=O)NCc3ccco3)CC2)cc1 (centres undefined) the results were IMPase Li cell 11.0%[38.3 µM], PNC inhibitor 8.3, ALDH1A1 inh 2.82µM*, IMPase cell inh 13.1 and HPGD inh -16.3%.
O=C1c2cccnc2C(Nc2ccccc2Br)N1Cc1ccco1 (centres undefined) was read as IMPase Li cell 13.3% and ALDH1A1 inh 25.1µM*.
`CCCCc1nc2c(c3c1C[C@H](C)OC3)CN(C(=O)NCCc1c[nH]c3ccccc13)CC2` gave IMPase Li cell -7.2%, ALDH1A1 inh 13.8%[13.5 µM] and HPGD inh -0.1%.
`CCCn1c(SCC(=O)c2ccc3c(c2)NC(=O)CO3)nc2ccccc21` gave IMPase Li cell -2.1%, PNC inhibitor 22.8, ALDH1A1 inh 3.16µM* and HPGD inh -20.1%.
For O=C(NCc1ccccc1)c1ccc2c(=O)[nH]c3c(C(=O)NCC4CCCO4)sc(=S)n3c2c1 (centres undefined) the results were IMPase Li cell 2.0% and ALDH1A1 inh 20µM*.
For Cc1ccc(NC(=O)COC(=O)c2ccn(C)n2)cc1 the results were IMPase Li cell 7.1%[38.3 µM], PNC inhibitor inconclusive, ALDH1A1 inh -8.2%, IMPase cell inh 6.9 and HPGD inh -8.3%.
Screening Cc1ccccc1C(=O)NC(=S)Nc1ccc(S(=O)(=O)N2CCOCC2)cc1 returned IMPase Li cell 14.4%, PNC inhibitor inconclusive, ALDH1A1 inh inconclusive, IMPase cell inh -7.1 and HPGD inh -7.8%.
For CN(/N=C/c1cccnc1)c1cnc2ccccc2n1 the results were IMPase Li cell 6.5% and ALDH1A1 inh 9.1%.
For Cc1cc(NC(=S)N(CCCN2CCOCC2)Cc2ccco2)ccc1Cl the results were IMPase Li cell 4.4%, PNC inhibitor -118.2*, ALDH1A1 inh -13.0% and HPGD inh -15.8%.
For CCOc1ccc(CCNC(=O)C2CCCN2C(=O)OCc2ccccc2)cc1OCC (centres undefined) the results were IMPase Li cell -5.1% and ALDH1A1 inh 12.8%.
For CCOC(=O)C1CCCN(S(=O)(=O)c2ccc(OC)cc2)C1 (centres undefined) the results were IMPase Li cell 19.7%[38.3 µM], PNC inhibitor 24.6, ALDH1A1 inh 3.16µM*, IMPase cell inh -2.7 and HPGD inh -5.3%.
Screening CCOC(=O)CNC(=O)Cn1cnc2c(nnn2-c2ccc(F)cc2)c1=O returned IMPase Li cell -5.0%[38.3 µM], PNC inhibitor 21.1, ALDH1A1 inh 3.5%, IMPase cell inh 14.0 and HPGD inh -11.6%.
`CCSc1nnc(-c2ccc(Cl)cc2Cl)o1` gave IMPase Li cell -6.7%[38.3 µM], PNC inhibitor -4.0, ALDH1A1 inh inconclusive, IMPase cell inh 8.8 and HPGD inh 14.1µM*.
For Nc1nc(CSCc2ccccc2)nc(N2CCOCC2)n1 the results were IMPase Li cell 26.8%[38.3 µM], PNC inhibitor -106.5*, ALDH1A1 inh inconclusive, IMPase cell inh 2.9 and HPGD inh -10.6%.
For Oc1c(C(c2ccccc2)N2CCc3ccccc3C2)sc2ncnn12 (centres undefined) the results were IMPase Li cell 13.2%, PNC inhibitor 11.3, ALDH1A1 inh 7.08µM*, IMPase cell inh -3.3 and HPGD inh 31.6µM*.
`CC1(C)Oc2ccc(NC(=O)c3ccco3)cc2O1` gave IMPase Li cell -39.0%[38.3 µM], PNC inhibitor -1.2, ALDH1A1 inh -12.1%, IMPase cell inh -19.4 and HPGD inh inconclusive.
Cc1sc(NC(=O)c2cc(-c3ccccc3)nc3ccccc23)c(C(N)=O)c1C was read as IMPase Li cell 9.7%, PNC inhibitor inconclusive, ALDH1A1 inh 8.4%, IMPase cell inh -7.8 and HPGD inh -8.8%.
Screening CC(=O)c1cc(C#N)c(SCC(=O)OC(C)C)nc1C returned IMPase Li cell 6.5%, PNC inhibitor 20.4, ALDH1A1 inh inconclusive, IMPase cell inh -0.2 and HPGD inh -19.8%.
For CC1(C)O[C@@H]2O[C@H]([C@@H]3COC(C)(C)O3)[C@H](N)[C@H]2O1 the results were IMPase Li cell -3.1%, ALDH1A1 inh -2.6%[13.5 µM] and HPGD inh -7.4%.
COc1ccc(NC(=O)c2cc(-c3cc(C)ccc3O)n[nH]2)cc1Cl was read as IMPase Li cell -1.7%[38.3 µM], PNC inhibitor -24.6, ALDH1A1 inh 5.5%, IMPase cell inh -2.3 and HPGD inh 3.16µM*.
O=C1CCCC/C1=C\Nc1ccc(O)cc1 was read as IMPase Li cell 45.0%[38.3 µM], PNC inhibitor -116.6*, ALDH1A1 inh 14.1µM*, IMPase cell inh 18.7 and HPGD inh -23.2%.
`COc1ccc2c(c1)O[C@H](c1ccc3c(c1)OCO3)[C@@H](OC(=O)NS(=O)(=O)c1ccc(C)cc1)C2=O` gave IMPase Li cell 7.2%, ALDH1A1 inh inconclusive and HPGD inh -1.9%.
For N#C/C(=C(/O)CN1CCOCC1)c1nc(-c2ccccc2)cs1 the results were IMPase Li cell -7.7%[38.3 µM], PNC inhibitor 27.8, ALDH1A1 inh 1.0%, IMPase cell inh 6.0 and HPGD inh -11.1%.
For COc1cccc(NC(=O)Cn2c(=O)n(Cc3ccc(C(=O)NCc4ccc(C)cc4)cc3)c(=O)c3ccccc32)c1 the results were IMPase cell inh 13.9.
For CCN(CC)S(=O)(=O)c1ccc2c(c1)nc(CCC(=O)O)n2C the results were ALDH1A1 inh 11.2µM*.
Screening COc1ccccc1-c1cc(C(F)(F)F)nc(S(=O)(=O)CCCC(=O)N2CCOCC2)n1 returned IMPase Li cell 24.4%[38.3 µM], PNC inhibitor 23.6, ALDH1A1 inh -11.3%, IMPase cell inh 13.5 and HPGD inh 14.1µM*.
CSc1nc2sc3c(c2c(=O)n1-c1ccccc1)CCC(C(C)(C)C)C3 (centres undefined) was read as IMPase cell inh -5.9.
O=C(c1csnn1)N1CCC2(CCCN(c3ccccn3)C2)CC1 was read as IMPase Li cell 21.5%, ALDH1A1 inh inconclusive and HPGD inh -18.4%.
